According to ChEMBL document CHEMBL3433997, “St. Jude Leishmania screening dataset” (2016):

Tests used:
Type in all cases: functional
[1] = target: Solute carrier family 2, facilitated glucose transporter member 1 (Homo sapiens) (UniProt P11166); assay: ST_JUDE_LEISH: Cytotoxicity at 2uM final concentration against transgenic Leishmania Mexicana promastigotes LmGLUT1 that are glucose transport deficient and complemented with the human glucose transporter GLUT1. Activity is measured by DNA content using SYBR green in vitro
Solute carrier family 2, facilitated glucose transporter member 1 (Homo sapiens), sequence (P11166 whole entry): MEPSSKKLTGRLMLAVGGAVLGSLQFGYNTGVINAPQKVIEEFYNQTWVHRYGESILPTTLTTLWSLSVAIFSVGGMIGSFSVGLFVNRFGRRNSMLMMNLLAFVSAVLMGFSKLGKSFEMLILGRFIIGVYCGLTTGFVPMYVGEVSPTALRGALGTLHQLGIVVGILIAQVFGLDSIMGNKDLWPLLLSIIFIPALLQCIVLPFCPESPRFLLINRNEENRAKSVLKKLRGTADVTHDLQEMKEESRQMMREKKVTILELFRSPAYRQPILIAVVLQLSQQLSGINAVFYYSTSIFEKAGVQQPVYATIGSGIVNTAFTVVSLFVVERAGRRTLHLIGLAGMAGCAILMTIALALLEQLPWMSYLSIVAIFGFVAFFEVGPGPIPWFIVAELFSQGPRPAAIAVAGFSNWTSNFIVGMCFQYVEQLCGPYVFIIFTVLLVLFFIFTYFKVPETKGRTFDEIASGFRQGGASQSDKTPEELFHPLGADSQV

[2] = target: Hexose transporter 1 (Plasmodium falciparum) (UniProt O97467); assay: ST_JUDE_LEISH: Cytotoxicity at 2uM final concentration against transgenic Leishmania Mexicana promastigotes LmPfHT that are glucose transport deficient and complemented with the Plasmodium falciparum hexose transporter. Activity is measured by DNA content using SYBR green in vitro
[3] = target: Glucose transporter (Leishmania mexicana) (UniProt O61059); assay: ST_JUDE_LEISH: Cytotoxicity at 2uM final concentration against transgenic Leishmania Mexicana promastigotes LmGT2 that are glucose transport deficient and complemented with the L. Mexicana glucose transporter 2. Activity is measured by DNA content using SYBR green in vitro

SMILES	inhibition [1] [%]	inhibition [2] [%]	inhibition [3] [%]
Cc1cc(N2CCC(NS(=O)(=O)c3ccccc3)CC2)nc(Nc2cccc(C#N)c2)n1	44.5	41.9	45.6
CCn1c(-c2nonc2N)nc2c(-c3cccc(Cl)c3)ncc(OCCCNCc3cnc(C)nc3N)c21	0.16	-3.01	2.98
N=C1NC(=N)N(OCCCCCCON2C(=N)NC(=N)NC2C=Cc2ccccc2)C(C=Cc2ccccc2)N1 (centres undefined)	1.73	2.16	10.7
CNC(=O)NC1CCN(Cc2c(-c3cccs3)nc3ccccc3c2C(=O)N[C@@H](C)C2CCCCC2)CC1	-1.53	0.94	-1.52
COc1ccc(CN2CCC(CNCCc3ccccc3Cl)CC2)cc1	19.2	11.1	12.5
O=c1c(NCCCN(Cc2ccc(F)cc2)c2ccccn2)c(NCc2cccnc2)c1=O	1.33	1.81	1.65
N#Cc1cccc(CN2CCCN(c3ccc(NC(=O)c4cccs4)cc3)CC2)c1	4.81	4.44	4.34
O=C(Nc1ccc(Cl)cc1)c1cccc(S(=O)(=O)NC2CCN(CC3CCCCC3)CC2)c1	0.8	1.68	3.31
COc1ccc(-c2cc(Nc3nc(-c4cccc(Cl)c4)nc4ccccc34)ccn2)cc1	1.11	0.61	-0.05
CC(C)c1ccc(NC(=O)c2ccc(CN3CCCN(Cc4cccc(Cl)c4)CC3)cc2)cc1	0.69	1.46	1.59
COc1cccc(C2CCN(CCN3CCC(NC(=O)c4ccc(-c5ccc(Cl)cc5)cc4)CC3)CC2)c1	-0.82	0.69	1.81
O=C(c1cc(-c2cccs2)n[nH]1)N1CCN(S(=O)(=O)c2ccc(Br)cc2)CC1	0.07	3.88	2.13
O=C(NCCCNc1ccc2ccccc2n1)c1cc2c(Cl)cc(Cl)cc2[nH]1	0.34	-0.36	2.17
